From the supplement of paper PMC6555819 come the findings set out here.

The test system of this assay is VDR:RXRa (NR concentration 270 nM, RXRa partner concentration 90 nM). The assay is described as follows: PBM binding z-score (relative to random genomic background probes); higher = stronger binding; sequences stand for … in GC…GCGATTGACAGCGTAGAATGAAGG
On the procedure: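 Protein-binding microarray (Agilent 4x180K custom design, double-stranded 60-nt probes: 5' GC cap, 34-nt variable region, 24-nt constant primer region; full probe sequence given). Purified or IVT nuclear receptor:RXRα heterodimers (3:1 NR:RXRα, mostly 270:90 nM) or homodimers were incubated for 1 h in PBS with 2% milk and no ligand, then detected with Alexa488 antibodies. Fluorescence from o1-orientation probes (~5 replicates averaged) was converted to z-scores against 500 random hg19 background probes. Variable regions are seed direct-repeat (DR0–DR5) sites, all their single-nucleotide variants and half-site ablations.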
Sequence TCTTGTAGATTAGCAGGTTAAGAAAGCTGGCCAA came in with a PBM binding z-score of 0.63.
The figure for TATACAGGGTCAAAGGCCTGAGTACGAATGTCGA is 4.53.
With CCATACGGGTCACTCCAGGTTATAGCATCGGAGT the figure was 4.11; with CCGACTGGGGCAAAGGTAACCATACTCAGTACGA, 0.122.
With TGCATGAGGTTATAAGATCAGGGAACGTTGCAAA the figure was 1.01.
AGTCAAAGTTCACTTGGTAACGTAAGATTCAGCT yielded a PBM binding z-score of 4.07.
With TAGCCTAGGTCATTGGGCCTGTATAGTACGCATC the figure was 2.38.
With TATACAGGGACAAAGGCCAGAGTACGAATGTCGA the figure was 0.123; with CCTTACGGGTCACTCCAGGTTATAGGATCGGAGT, 4.34.
The figure for GCTAGAAGGCCATTTGGGTCACTCAATGACGGGC is 1.82; for TCTTGTAGATCAATAGAGGTTAACAAAGTGCGCT it is 2.2.
Turning to CATCAAAGTTCAACTAAGGTAACGTAAAGCACGC, the PBM binding z-score was 4.98.
In the case of TAGCCTACGTCATGGGCCAGTATACCACGCGAAC, the PBM binding z-score was -0.472.
The figure for CACCCTAGGTCAGGGCCAGTATAGGAGGAACGTT is 0.555; for GATACAGGGACAGCTAGAGGCCAGAGTATGGAAA it is -0.526; for TGAATGAGGTTATACGATCAGGGAACGTTGCAAA it is 0.918.
With TGGATGAGGTTATAAGATCAGGGAACGTTGCAAA the figure was 1.04; with ATATGTAGGTTATCGTGTCATTCAGTTTGCGCAT, 2.28; with ATCTCTCGGTAACAAGTTCAGTGAAAGAGAGGAC, 1.62.
With TTACCAAAGTGAAGGTCGTTGATCCCTCTGTAGA the figure was 0.954; with AGTCAAAGCTCATCTAGGTAACGTAAGATATGCT, -0.215; with TCGCGTAGGTTAGTCGGGGCATTCAGCCAACATA, 2.54.
CCGACTGGGGCAAGTTTACCATAACGCACAGCCA registered a PBM binding z-score of 0.191.
With TCATATAGGTAAAGATGAAAGTCGAACGATATGA the figure was 0.437.
The figure for TCTTGTAGATCAACATGAGGTTAAGAAAGATCGA is 1.1; for AGCTCTAGGTAAGACTCAGTTCAGTGAAGAACGC it is 0.321; for TTACCAAGGTGAAGGTCGCTGATCCCTCTGTAGA it is 0.493.
The figure for GTACCAAAGTGAATAGGTCGTTGATGAGTAGGCG is 0.0078; for CGTACAAGGTCATAGGAGGTCAGTGAAGACAGAT it is 6.79; for TCTTGTAGATAAACAGGAGGTTAAGAAAGATCGA it is 0.873.
As to ATATGTACGTTAGCTGGGGTCATTCAGACTAGGC, the PBM binding z-score turned out to be 5.16.
The figure for GCTAGCAGGCCTTTTGGGTCACTCAATGACGGGC is -0.0926; for CCTCTGAGGACAGAAGGTCAGAGCTGTCCGCTTT it is 1.2.
With CCTACTGGGCCAAGGGTCATTGATTCCAATGCTC the figure was 3.45; with CCTAGCAGGCCAATCTCGGTCACTCAAGGCTTGA, -0.37; with ACTTACGGGTCAACGAGGTTTTAGCACGCGTATA, 6.69.
The figure for GCAGACAGGTGACACGCAGGTAACTCAGGGTGGC is -0.517; for TTACCAAGGAGAAAGGTCGTTGATGCACGCCTTG it is 1.49; for CCTGCTAGGTCAATGGTTAGCTAAAGCAGCTCGC it is 0.802.
The sequence CGTCAAAGTTCAACTAAGATAACGTAAAGCACGC registered a PBM binding z-score of 4.2.
